The values below come from ChEMBL document CHEMBL1157539, “Thousands of chemical starting points for antimalarial lead identification” (Nature, 2010).

What all share (assay type): functional
Test [1] deals with Plasmodium falciparum. Kind of test: GSK_TCMDC: Inhibition of Plasmodium falciparum 3D7 in whole red blood cells, using parasite LDH activity as an index of growth. Test compounds present at 2uM.
For test [2], the system named is Plasmodium falciparum. Kind of test: GSK_TCMDC: Inhibition of Plasmodium falciparum Dd2 in whole red blood cells, using parasite LDH activity as an index of growth. Test compounds present at 2uM.
Another test has as its system HepG2. Kind of test: GSK_TCMDC: Percent inhibition of human HepG2 cell line. Test compounds present at 10uM.

By Inhibition is commonly meant the share of the control response that was lost under treatment. High values mean a strong effect, low ones a weak effect. As to `CN(C)CCNC(=O)c1cccc(-c2cnc3ccc(NCc4ccc(Cl)c(Cl)c4)nn23)c1`, the results for the Inhibition with Plasmodium falciparum [1], in the test with Plasmodium falciparum [2] and in the test with HepG2 were 100%, 53% and 31%, respectively.

In the case of `O=C(Nc1ccccc1)c1ccc(-c2cc3ccncc3cc2OC2CCNCC2)s1`, the Inhibition was 100% in the test with Plasmodium falciparum [1], 8% in the test with Plasmodium falciparum [2] and 0% in the test on HepG2.

As to `Cc1ccc(Cn2ncc(NC3CCNCC3)c(Cl)c2=O)cc1NC(=O)Nc1ccc(-c2ccccc2)cc1.O=C(O)C(F)(F)F`, the Inhibition in the test on Plasmodium falciparum [1] was found to be 99%; in the test on Plasmodium falciparum [2], 61%; in the test on HepG2 it was 18%.

As to `CCN(CC)c1ccc(-c2nc3cc(Cl)cnc3[nH]2)cc1`, the Inhibition in the test on Plasmodium falciparum [1] turned out to be 85%; with Plasmodium falciparum [2], 85%; in the test on HepG2, 16%.

As to `O=C(O)C(F)(F)F.Oc1ccc(CN2CCC(NCc3cccc4ccccc34)CC2)cc1`, the figures for the Inhibition in the test with Plasmodium falciparum [1], in the test on Plasmodium falciparum [2] and with HepG2 were 97%, 8% and 8%, respectively.

In the case of `O=C(N[C@@H](CC1CCCCC1)C(=O)NCCN1CCCCC1)c1ccc(O)c(-c2ccc(Cl)c(Cl)c2)c1`, the Inhibition with Plasmodium falciparum [1] is listed as 97%; in the test on Plasmodium falciparum [2] it was 99%; with HepG2 it was 14%.

With `Nc1ncc(-c2ccsc2)c2ccc(-c3ccc4cn[nH]c4c3)cc12`, the values for the Inhibition with Plasmodium falciparum [1], with Plasmodium falciparum [2] and in the test on HepG2 were 95%, 41% and 18%, respectively.

In the case of `CCCc1cc(N2CCC(N3CCCC3)CC2)nc(Nc2ccc(Cl)cc2)n1`, the Inhibition in the test on Plasmodium falciparum [1] was found to be 96%; in the test on Plasmodium falciparum [2] it was 9%; in the test on HepG2 it was 29%.

Turning to `NCC1CCCN1Cc1cccc(-c2ccc(-c3nc4ccccc4[nH]3)s2)c1.O=C(O)C(F)(F)F` (centres undefined), the Inhibition is given as 99% with Plasmodium falciparum [1], 66% in the test with Plasmodium falciparum [2] and 16% with HepG2.

As for `Cl.O=S(=O)(NCCCN1CCOCC1)c1ccc2nccc(Nc3ccc(Oc4ccccc4)cc3)c2c1`, the values for the Inhibition in the test on Plasmodium falciparum [1], with Plasmodium falciparum [2] and in the test with HepG2 were 95%, 92% and 1%, respectively.

For the compound `O=C(/C=C/c1ccccc1Cl)Nc1ccc(Br)c(OCCN2CCC(O)(c3ccccc3)CC2)c1.O=C(O)C(=O)O`, the Inhibition with Plasmodium falciparum [1] is on record as 100%; in the test with Plasmodium falciparum [2], 85%; with HepG2, 39%.

Take `Cl.Oc1cc(-c2nc(C3(CNCc4ccc(Cl)cc4)CCCCC3)[nH]c2-c2ccncc2)ccc1Cl`: the Inhibition with Plasmodium falciparum [1] was 100%; with Plasmodium falciparum [2], 99%; with HepG2, 35%.

Turning to `CCOC(=O)c1nc(-c2cccnc2)[nH]c1NC(=S)NCc1ccccc1`, the Inhibition in the test with Plasmodium falciparum [1] stood at 100%; with Plasmodium falciparum [2], 100%; in the test with HepG2 it was 10%.

In the case of `CCc1c[nH]c2c(N3CCCC3=O)cc(C(=O)N[C@@H](Cc3ccccc3)[C@H](O)CNC(C)(C)CCCC(C)C)cc12.O=CO`, the Inhibition worked out at 96% with Plasmodium falciparum [1], 97% in the test with Plasmodium falciparum [2] and 22% in the test with HepG2.

Consider `O=C(Nc1cccc(C(F)(F)F)c1)c1cccc(S(=O)(=O)NCC2CCCN(CC3CCCCC3)C2)c1.O=C(O)C(F)(F)F` (centres undefined), for which the Inhibition in the test with Plasmodium falciparum [1] stood at 99%; with Plasmodium falciparum [2], 11%; in the test on HepG2 it was 17%.

For the compound `CCN(CC)S(=O)(=O)c1ccc(CCOCCCCCNCC(O)c2cc(Cl)c(N)c(Cl)c2)s1.O=C(O)/C=C/C(=O)O` (centres undefined), the Inhibition with Plasmodium falciparum [1] stood at 96%; in the test with Plasmodium falciparum [2], 80%; with HepG2 it was 35%.

In the case of `COc1cc(OC)nc(C(Sc2ccc(NC(=O)c3cccs3)cc2)c2ccccc2)n1` (centres undefined), the results for the Inhibition in the test with Plasmodium falciparum [1], with Plasmodium falciparum [2] and in the test with HepG2 were 97%, 96% and 7%, respectively.

`O=C(NCCN1CCCC1)c1ccc(-c2ccc(-c3nc4cc(C(F)(F)F)ccc4[nH]3)s2)cc1`: the Inhibition with Plasmodium falciparum [1] worked out at 97%; in the test with Plasmodium falciparum [2], 65%; in the test on HepG2, 31%.

Take `O=c1c(NCCCN(Cc2ccc(F)cc2)c2ccccn2)c(NCc2cccnc2)c1=O`: the Inhibition in the test on Plasmodium falciparum [1] was 100%; in the test with Plasmodium falciparum [2], 92%; with HepG2, 0%.

On to `CN(N=Cc1ccccc1)C(=N)NCCCC#Cc1cccc(CN2CCCC2)c1`, for which the Inhibition in the test with Plasmodium falciparum [1] came out at 89%; in the test on Plasmodium falciparum [2], 3%; in the test with HepG2, 16%.

Regarding `Fc1ccc2[nH]c(-c3cccc(-c4ccc(CNCc5cnn(-c6ccccc6)n5)cc4)c3)nc2c1.O=C(O)C(F)(F)F`, the Inhibition with Plasmodium falciparum [1] is 98%; with Plasmodium falciparum [2] it was 22%; in the test on HepG2, 18%.

Take `c1cn(CCCNc2ncc(-c3ccsc3)c(-c3nccs3)n2)cn1`: the values for the Inhibition in the test with Plasmodium falciparum [1], in the test with Plasmodium falciparum [2] and with HepG2 were 94%, 51% and 0%, respectively.

Regarding `COc1ccc2nccc([C@H](O)CN3CCC(NCc4nc5cccc(F)c5[nH]4)CC3)c2c1.O=C(O)C(=O)O`, the Inhibition is reported as 98% in the test with Plasmodium falciparum [1], 0% in the test with Plasmodium falciparum [2] and 0% in the test on HepG2.

On to `CN1CCC(NCc2ccc(-c3ccc(S(=O)(=O)NCc4ccccc4)cc3)cc2)CC1.O=C(O)C(F)(F)F`, for which the Inhibition in the test on Plasmodium falciparum [1] is listed as 99%; in the test with Plasmodium falciparum [2], 51%; with HepG2, 40%.

Consider `Cl.c1ccc(CN2CCN(CCNc3c4ccccc4nc4ccccc34)CC2)cc1`, for which the Inhibition was determined as 100% in the test with Plasmodium falciparum [1], 97% in the test on Plasmodium falciparum [2] and 44% in the test on HepG2.

Regarding `COc1cccc2c(N/N=C/c3ccc([N+](=O)[O-])cc3)ccnc12`, the figures for the Inhibition in the test with Plasmodium falciparum [1], in the test on Plasmodium falciparum [2] and in the test on HepG2 were 92%, 16% and 25%, respectively.

For `OC(CN1c2ccccc2Sc2ccccc21)CN(C1CCCCC1)C1CCCCC1` (centres undefined), the Inhibition in the test with Plasmodium falciparum [1] was found to be 99%; with Plasmodium falciparum [2], 96%; in the test on HepG2 it was 46%.

As for `Cc1cc(=O)c(-c2ccc(Oc3cccc(Cl)c3)cc2)c(C)[nH]1`, the Inhibition in the test on Plasmodium falciparum [1] is recorded as 95%; with Plasmodium falciparum [2], 89%; in the test with HepG2 it was 23%.
